Measurements reported in PubChem BioAssay (NCATS).
Records with an inconclusive call do not appear. Entries that show only a call come without a potency. The source made the active and inactive calls. Calls come from the whole dose curve; as a rule, active = well fitted inhibition curve with a large enough effect; inconclusive = small, poorly fitted or top-dose-only effect; inactive = flat fitted curve, though single readings scatter.

Target: Calcium and integrin-binding protein 1 (Homo sapiens) (UniProt Q99828)
Sequence (Q99828 whole entry, looked up): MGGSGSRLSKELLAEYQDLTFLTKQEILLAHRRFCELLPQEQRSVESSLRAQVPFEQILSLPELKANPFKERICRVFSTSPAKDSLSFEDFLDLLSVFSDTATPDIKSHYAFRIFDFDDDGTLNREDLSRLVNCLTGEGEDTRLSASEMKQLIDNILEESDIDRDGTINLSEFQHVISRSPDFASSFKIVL
Experiment: Primary qHTS for Identification of Calcium Integrin Binding Protein 1 (CIB1) Competitor (AID 1508620); note: top concentration of the series differs between compounds
Details: CIB1-GST / FITC-alphaIIb peptide fluorescence polarization; series mostly up to 114 µM
How it was run: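 Fluorescence polarization competition: GST-tagged CIB1 (1 uM final) preincubated with compound 15 min at room temperature, then FITC-labelled alphaIIb peptide (100 nM final) added. After 15 min at room temperature, polarization read at Ex 480/Em 540.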

SMILES	Potency
COc1cc(C(=O)OC[C@H]2O[C@@H](Oc3ccccc3/C=C/C(=O)O)[C@H](O)[C@@H](O)[C@@H]2O)cc(OC)c1OC	inactive
C/C=C(\C)C(=O)OCC1OC(OC2OC(COC(=O)/C(C)=C/C)C(OC3OC(CO)C(OC(=O)/C(C)=C/C)C(OC(=O)/C(C)=C/C)C3O)C(O)C2O)C(O)C(O)C1OC1OC(CO)C(OC(=O)/C(C)=C/C)C(OC(=O)/C(C)=C/C)C1O (stereo not given)	inactive
O=C(c1cn(Cc2cncn2Cc2ccc(Br)cc2)cc1-c1cccc2ccccc12)N1CCOCC1	inactive
CC1(C)CC[C@]2(C(=O)O)[C@H](O)C[C@]3(C)C(=CCC4[C@@]5(C)CC[C@H](O[C@@H]6O[C@H](CO[C@@H]7OC[C@H](O)[C@H](O)[C@H]7O[C@@H]7OC[C@@H](O)[C@H](O)[C@H]7O)[C@@H](O)[C@H](O)[C@H]6O[C@@H]6O[C@H](CO)[C@@H](O)[C@H](O)[C@H]6O)C(C)(C)C5CC[C@]43C)[C@@H]2C1 (stereo not given in full)	inactive
CS(=O)(=O)c1ccc([C@H](CC2CCCC2)C(=O)Nc2nccs2)cc1	inactive
C[C@@H]1CCN(C(=O)N2CCCC2)C[C@@H]1N(C)c1ncnc2[nH]ccc12	inactive
C=C1CCC[C@]2(C)CC[C@@H](C(=C)C(=O)O)[C@H](O)[C@@H]12	inactive
c1cn2cc(-c3ccc4cn[nH]c4c3)nc(Nc3ccc(N4CCOCC4)cc3)c2n1	inactive
CCC(C)C(=O)O[C@H]1CCC=C2C=C[C@H](C)[C@H](CC[C@@H](O)C[C@@H](O)CC(=O)O)[C@H]21 (stereo not given in full)	inactive
O=C(O)C(O[C@@H]1O[C@H](CO[C@@H]2O[C@H](CO)[C@@H](O)[C@H](O)[C@H]2O)[C@@H](O)[C@H](O)[C@H]1O)c1ccccc1 (stereo not given in full)	inactive
